# Results taken from PubChem BioAssay AID1159580 (chemical genetic matrix, 2015).
# Where “and” joins values, the source holds several entries; their conditions need not be identical. Identical values can stand only once. The campaign covered roughly 5,500 compounds. About 2,000 (36%) were called active. Another 18% or so got no clear call; they are omitted. The list shows a part of the results. A number with no mark means an inactive call. No stated cut-off is given here; in the data, active means normalized growth mostly below about 0.91 (no sharp cut-off); inconclusive means no clear call, values can overlap the other calls; inactive means mostly above about 0.92.
# Experiment: chemical genetic growth profiling, strain panel (AID 1159580);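 further: tested at 20 µM; growth read once vehicle control cultures reached saturation at 30 °C; 1 = growth at the plate median or of vehicle wells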
# Settings: S. cerevisiae deletion strains, growth OD
smiles,measurement,setting,value
Cc1oncc1C(=O)Nc1ccc(C(F)(F)F)cc1,normalized growth,"locus YAL013W, strain DEP1, stronger effect = lower value",1.03 and 0.94
same,normalized growth,"locus YAL021C, strain ccr4, stronger effect = lower value",1.05
same,normalized growth,"locus YAL026C, strain drs2, stronger effect = lower value",0.97
same,normalized growth,"locus YAL030W, strain snc1, stronger effect = lower value",0.979
same,normalized growth,"locus YAL040C, strain CLN3, stronger effect = lower value",0.918
same,normalized growth,"locus YBL061C, strain skt5, stronger effect = lower value",1.01
same,normalized growth,"locus YBR009C, strain hhf1, stronger effect = lower value",0.901 (active)
same,normalized growth,"locus YBR021W, strain FUR4, stronger effect = lower value",1.02
same,normalized growth,"locus YBR023C, strain chs3, stronger effect = lower value",0.979
same,normalized growth,"locus YBR171W, strain sec66, stronger effect = lower value",1.02
same,normalized growth,"locus YBR229C, strain ROT2, stronger effect = lower value",1.01
same,normalized growth,"locus YBR231C, strain swc5, stronger effect = lower value",0.88 (active)
same,normalized growth,"locus YBR279W, strain paf1, stronger effect = lower value",1
same,normalized growth,"locus YCL011C, strain gbp2, stronger effect = lower value",0.919
same,normalized growth,"locus YCL016C, strain dcc1, stronger effect = lower value",0.981
same,normalized growth,"locus YCL029C, strain bik1, stronger effect = lower value",0.996
same,normalized growth,"locus YCL061C, strain MRC1 (second series), stronger effect = lower value",0.983
same,normalized growth,"locus YCL061C, strain MRC1, stronger effect = lower value",0.95
same,normalized growth,"locus YCL069W, strain vba3, stronger effect = lower value",0.982
same,normalized growth,"locus YCR088W, strain abp1, stronger effect = lower value",0.978
same,normalized growth,"locus YDL005C, strain med2, stronger effect = lower value",1.02
same,normalized growth,"locus YDL035C, strain GPR1, stronger effect = lower value",1.04
same,normalized growth,"locus YDL040C, strain nat1, stronger effect = lower value",0.99
same,normalized growth,"locus YDL074C, strain BRE1, stronger effect = lower value",1.01
same,normalized growth,"locus YDL101C, strain DUN1, stronger effect = lower value",1.02
same,normalized growth,"locus YDL134C, strain PPH21, stronger effect = lower value",1.04
same,normalized growth,"locus YDL185W, strain tfp1, stronger effect = lower value",0.993
same,normalized growth,"locus YDL192W, strain arf1, stronger effect = lower value",0.989
same,normalized growth,"locus YDR001C, strain nth1, stronger effect = lower value",0.986
same,normalized growth,"locus YDR069C, strain doa4, stronger effect = lower value",0.977
same,normalized growth,"locus YDR101C, strain arx1, stronger effect = lower value",0.991
same,normalized growth,"locus YDR137W, strain rgp1, stronger effect = lower value",1.03
same,normalized growth,"locus YDR150W, strain NUM1, stronger effect = lower value",1.01
same,normalized growth,"locus YDR159W, strain sac3, stronger effect = lower value",0.754 (active)
same,normalized growth,"locus YDR162C, strain NBP2, stronger effect = lower value",1.03
same,normalized growth,"locus YDR195W, strain ref2",1.07
same,normalized growth,"locus YDR297W, strain sur2, stronger effect = lower value",0.91 (active)
same,normalized growth,"locus YDR318W, strain mcm21, stronger effect = lower value",0.993
same,normalized growth,"locus YDR334W, strain swr1, stronger effect = lower value",0.991
same,normalized growth,"locus YDR335W, strain msn5, stronger effect = lower value",0.994
same,normalized growth,"locus YDR363W, strain ESC2, stronger effect = lower value",0.966
same,normalized growth,"locus YDR388W, stronger effect = lower value",1
same,normalized growth,"locus YDR392W, strain spt3, stronger effect = lower value",0.761
same,normalized growth,"locus YDR502C, strain sam2, stronger effect = lower value",0.996
same,normalized growth,"locus YEL003W, strain gim4, stronger effect = lower value",0.971
same,normalized growth,"locus YEL037C, strain rad23, stronger effect = lower value",1.01
same,normalized growth,"locus YEL061C, strain CIN8 (second series), stronger effect = lower value",0.998
same,normalized growth,"locus YEL061C, strain CIN8, stronger effect = lower value",1.01
same,normalized growth,"locus YER002W, strain NOP16, stronger effect = lower value",1.01
same,normalized growth,"locus YER015W, strain faa2, stronger effect = lower value",0.998
same,normalized growth,"locus YER016W, strain bim1, stronger effect = lower value",1.02
same,normalized growth,"locus YER110C, stronger effect = lower value",0.99
same,normalized growth,"locus YER111C, strain swi4, stronger effect = lower value",1.02
same,normalized growth,"locus YER155C, strain BEM2 (second series), stronger effect = lower value",0.733 (active)
same,normalized growth,"locus YER155C, strain BEM2, stronger effect = lower value",1.03
same,normalized growth,"locus YER167W, strain BCK2, stronger effect = lower value",1.02
same,normalized growth,"locus YFR010W, strain ubp6, stronger effect = lower value",1.01
same,normalized growth,"locus YGL078C, strain dbp3, stronger effect = lower value",0.991
same,normalized growth,"locus YGL086W, strain mad1, stronger effect = lower value",0.989
same,normalized growth,"locus YGL167C, strain pmr1, stronger effect = lower value",1.01
same,normalized growth,"locus YGL173C, strain kem1, stronger effect = lower value",0.976
same,normalized growth,"locus YGL227W, strain vid30, stronger effect = lower value",0.97
same,normalized growth,"locus YGL240W, strain doc1, stronger effect = lower value",0.785 (active)
same,normalized growth,"locus YGL248W, strain PDE1, stronger effect = lower value",1.02
same,normalized growth,"locus YGL253W, strain hxk2, stronger effect = lower value",0.997
same,normalized growth,"locus YGR078C, strain PAC10, stronger effect = lower value",1.02
same,normalized growth,"locus YGR135W, strain pre9, stronger effect = lower value",1
same,normalized growth,"locus YGR252W, strain gcn5, stronger effect = lower value",0.988
same,normalized growth,"locus YHR013C, strain ard1, stronger effect = lower value",1.13
same,normalized growth,"locus YHR027C, strain rpn1, stronger effect = lower value",0.992
same,normalized growth,"locus YHR030C, strain SLT2, stronger effect = lower value",1.02
same,normalized growth,"locus YHR079C, strain IRE1 (second series), stronger effect = lower value",0.98
same,normalized growth,"locus YHR094C, strain hxt1, stronger effect = lower value",0.99
same,normalized growth,"locus YHR129C, strain ARP1, stronger effect = lower value",1.01
same,normalized growth,"locus YHR142W, strain chs7, stronger effect = lower value",0.928
same,normalized growth,"locus YHR200W, strain rpn10, stronger effect = lower value",0.991
same,normalized growth,"locus YIL066C, strain RNR3, stronger effect = lower value",1.04
same,normalized growth,"locus YIL073C, strain SPO22, stronger effect = lower value",1
same,normalized growth,"locus YIL125W, strain kgd1, stronger effect = lower value",0.99
same,normalized growth,"locus YIR030C, strain dcg1, stronger effect = lower value",0.985
same,normalized growth,"locus YJL092W, strain hpr5, stronger effect = lower value",0.983
same,normalized growth,"locus YJL095W, strain BCK1 (second series), stronger effect = lower value",0.947
same,normalized growth,"locus YJL095W, strain BCK1, stronger effect = lower value",0.999
same,normalized growth,"locus YJL115W, strain asf1, stronger effect = lower value",1.01
same,normalized growth,"locus YJL129C, strain trk1, stronger effect = lower value",0.869 (active)
same,normalized growth,"locus YJL134W, strain LCB3, stronger effect = lower value",1.02
same,normalized growth,"locus YJL154C, strain vps35, stronger effect = lower value",0.994
same,normalized growth,"locus YJL164C, strain tpk1, stronger effect = lower value",0.952
same,normalized growth,"locus YJL166W, strain qcr8, stronger effect = lower value",0.932
same,normalized growth,"locus YJL168C, strain set2, stronger effect = lower value",0.993
same,normalized growth,"locus YJL187C, strain SWE1 (second series), stronger effect = lower value",1.01
same,normalized growth,"locus YJR043C, strain POL32, stronger effect = lower value",1.05
same,normalized growth,"locus YKL009W, strain mrt4, stronger effect = lower value",0.997
same,normalized growth,"locus YKL068W, stronger effect = lower value",0.998
same,normalized growth,"locus YKL085W, strain MDH1 (second series), stronger effect = lower value",0.999
same,normalized growth,"locus YKL085W, strain MDH1, stronger effect = lower value",0.999
same,normalized growth,"locus YKL160W, strain elf1, stronger effect = lower value",0.96
same,normalized growth,"locus YKR001C, strain vps1, stronger effect = lower value",0.997
same,normalized growth,"locus YKR026C, strain gcn3, stronger effect = lower value",0.98
same,normalized growth,"locus YKR091W, strain srl3, stronger effect = lower value",0.995
same,normalized growth,"locus YLL001W, strain dnm1, stronger effect = lower value",0.954
same,normalized growth,"locus YLL026W, stronger effect = lower value",0.966
same,normalized growth,"locus YLL041C, strain sdh2, stronger effect = lower value",0.958
same,normalized growth,"locus YLR027C, strain aat2, stronger effect = lower value",0.919 (active)
same,normalized growth,"locus YLR039C, strain RIC1, stronger effect = lower value",0.984
same,normalized growth,"locus YLR058C, strain SHM2, stronger effect = lower value",1.02
same,normalized growth,"locus YLR102C, strain apc9, stronger effect = lower value",0.983
same,normalized growth,"locus YLR221C, strain rsa3, stronger effect = lower value",0.962
same,normalized growth,"locus YLR258W, strain gsy2, stronger effect = lower value",0.947
same,normalized growth,"locus YLR262C, strain YPT6 (second series), stronger effect = lower value",1.03
same,normalized growth,"locus YLR262C, strain YPT6, stronger effect = lower value",1.01
same,normalized growth,"locus YLR268W, strain sec22, stronger effect = lower value",0.992
same,normalized growth,"locus YLR320W, strain mms22, stronger effect = lower value",0.889
same,normalized growth,"locus YLR330W, strain CHS5, stronger effect = lower value",1.02
same,normalized growth,"locus YLR342W, strain FKS1 (second series), stronger effect = lower value",1.04
same,normalized growth,"locus YLR342W, strain FKS1, stronger effect = lower value",0.952
same,normalized growth,"locus YLR357W, strain rsc2, stronger effect = lower value",0.947
same,normalized growth,"locus YLR370C, strain arc18, stronger effect = lower value",1.01
same,normalized growth,"locus YLR371W, strain rom2, stronger effect = lower value",0.982
same,normalized growth,"locus YLR384C, strain iki3, stronger effect = lower value",1
same,normalized growth,"locus YLR418C, strain cdc73, stronger effect = lower value",0.981
same,normalized growth,"locus YML016C, strain PPZ1, stronger effect = lower value",1.03
same,normalized growth,"locus YML032C, strain rad52, stronger effect = lower value",0.989
same,normalized growth,"locus YML120C, strain ndi1, stronger effect = lower value",0.979
same,normalized growth,"locus YML124C, strain tub3, stronger effect = lower value",0.988
same,normalized growth,"locus YMR058W, strain fet3, stronger effect = lower value",0.937
same,normalized growth,"locus YMR078C, strain ctf18, stronger effect = lower value",1
same,normalized growth,"locus YMR125W, strain sto1, stronger effect = lower value",0.984
same,normalized growth,"locus YMR129W, stronger effect = lower value",0.978
same,normalized growth,"locus YMR205C, strain PFK2, stronger effect = lower value",0.794 (active)
same,normalized growth,"locus YMR223W, strain ubp8, stronger effect = lower value",0.998
same,normalized growth,"locus YMR231W, strain pep5, stronger effect = lower value",1.01
same,normalized growth,"locus YMR263W, strain SAP30, stronger effect = lower value",1.02
same,normalized growth,"locus YMR307W, strain GAS1, stronger effect = lower value",1.16 and 0.976
same,normalized growth,"locus YNL067W, strain RPL9B, stronger effect = lower value",1
same,normalized growth,"locus YNL071W, strain lat1, stronger effect = lower value",0.858 (active)
same,normalized growth,"locus YNL128W, strain TEP1, stronger effect = lower value",1.02 and 0.958
same,normalized growth,"locus YNL175C, strain NOP13, stronger effect = lower value",0.934
same,normalized growth,"locus YNL197C, strain WHI3, stronger effect = lower value",0.946
same,normalized growth,"locus YNL209W, strain ssb2, stronger effect = lower value",0.99
same,normalized growth,"locus YNL224C, strain SQS1, stronger effect = lower value",0.94
same,normalized growth,"locus YNL233W, strain BNI4, stronger effect = lower value",1
same,normalized growth,"locus YNL248C, strain rpa49, stronger effect = lower value",0.99
same,normalized growth,"locus YNL250W, strain rad50, stronger effect = lower value",0.98
same,normalized growth,"locus YNL271C, strain bni1, stronger effect = lower value",0.993
same,normalized growth,"locus YNL298W, strain CLA4, stronger effect = lower value",1.01
same,normalized growth,"locus YNL307C, strain MCK1, stronger effect = lower value",0.991
same,normalized growth,"locus YNL322C, strain KRE1 (second series), stronger effect = lower value",0.973
same,normalized growth,"locus YNR049C, strain mso1, stronger effect = lower value",0.992
same,normalized growth,"locus YNR052C, strain pop2, stronger effect = lower value",0.979
same,normalized growth,"locus YOL006C, strain TOP1, stronger effect = lower value",0.986
same,normalized growth,"locus YOL012C, strain htz1",1.17
same,normalized growth,"locus YOL147C, strain pex11, stronger effect = lower value",0.993
same,normalized growth,"locus YOR001W, strain rrp6, stronger effect = lower value",0.997
same,normalized growth,"locus YOR061W, strain CKA2, stronger effect = lower value",1.03
same,normalized growth,"locus YOR069W, strain VPS5, stronger effect = lower value",1.02
same,normalized growth,"locus YOR070C, strain gyp1, stronger effect = lower value",0.988
same,normalized growth,"locus YOR080W, strain dia2, stronger effect = lower value",1.01
same,normalized growth,"locus YOR083W, strain WHI5 (second series), stronger effect = lower value",0.891
same,normalized growth,"locus YOR083W, strain WHI5, stronger effect = lower value",0.952
same,normalized growth,"locus YOR106W, strain vam3, stronger effect = lower value",0.955
same,normalized growth,"locus YOR136W, strain idh2, stronger effect = lower value",0.982
same,normalized growth,"locus YOR144C, strain elg1, stronger effect = lower value",0.988
same,normalized growth,"locus YOR184W, strain ser1, stronger effect = lower value",1
same,normalized growth,"locus YOR265W, strain rbl2, stronger effect = lower value",0.979
same,normalized growth,"locus YOR270C, strain vph1, stronger effect = lower value",0.964
same,normalized growth,"locus YOR290C, strain snf2, stronger effect = lower value",0.957
same,normalized growth,"locus YOR316C, strain cot1, stronger effect = lower value",1
same,normalized growth,"locus YPL051W, strain arl3, stronger effect = lower value",0.987
same,normalized growth,"locus YPL055C, strain LGE1, stronger effect = lower value",1.02
same,normalized growth,"locus YPL078C, strain atp4, stronger effect = lower value",0.935
same,normalized growth,"locus YPL106C, strain sse1, stronger effect = lower value",0.972
same,normalized growth,"locus YPL240C, strain hsp82, stronger effect = lower value",0.992
same,normalized growth,"locus YPL241C, strain CIN2, stronger effect = lower value",1.01 and 0.971
same,normalized growth,"locus YPR119W, strain clb2, stronger effect = lower value",0.989
same,normalized growth,"locus YPR141C, strain kar3, stronger effect = lower value",0.991
same,normalized growth,"locus YPR163C, strain tif3, stronger effect = lower value",0.991
same,normalized growth,"locus YPR167C, strain met16, stronger effect = lower value",0.995
same,normalized growth,"strain wtn01, stronger effect = lower value",0.992
